From PubChem
Hits are enriched below; roughly 14% of the tested compounds scored in any of these assays.
USP17 block: inhibitors of human USP17 deubiquitinase. purified USP17, Ub-rhodamine cleavage fluorescence, 3 h. AID 1645855, 2021. inhibition, % at 50 µM. actives 6.5% (n = 47,000)
USP30 inh: inhibitors of human USP30 deubiquitinase; Ubiquitin carboxyl-terminal hydrolase 30 (Homo sapiens), Q70CQ3; purified USP30, Ub-rhodamine cleavage fluorescence; inhibition, % at 25 µM; actives 5.3% (n = 47,000); AID 1645860, 2021
USP8 block: inhibitors of human USP8 deubiquitinase. Ubiquitin carboxyl-terminal hydrolase 8 (Homo sapiens), P40818. purified USP8, Ub-rhodamine cleavage fluorescence, 30 min. inhibition, % at 20 µM. actives 4.2% (n = 47,000). AID 1645853, 2021
USP10 block: inhibitors of human USP10 deubiquitinase. Ubiquitin carboxyl-terminal hydrolase 10 (Homo sapiens), Q14694. purified USP10, Ub-rhodamine fluorescence, 60 min. inhibition, % at 20 µM. actives 1.1% (n = 47,000). AID 1645856, 2021
USP28 block: inhibitors of human USP28 deubiquitinase. purified USP28, Ub-rhodamine cleavage fluorescence, 30 min. inhibition, % at 25 µM. actives 3% (n = 47,000). AID 1645857, 2021
Starred values were filed as active, the others as inactive. No stated cut-off is given here; in the data, active means inhibition above about 30%; inactive means the rest.

SMILES | USP17 block | USP30 inh | USP8 block | USP10 block | USP28 block
O=C(CN1CC=C(c2ccccc2)CC1)NCc1ccc2c(c1)OCO2 | 0 | -7 | 0 | -6 | -3
COc1ccc(-c2nc(CN3C(=O)CN=C(c4ccccc4Cl)c4cc(Cl)ccc43)c(C)o2)cc1 | -13 | -31 | -8 | -3 | 0
CC1CC[C@]2(NC1)O[C@H]1C[C@H]3[C@@H]4CC[C@H]5C[C@@H](O[C@@H]6O[C@H](CO)[C@H](O[C@@H]7O[C@H](CO)[C@@H](O)[C@H](O[C@@H]8OC[C@@H](O)[C@H](O)[C@H]8O)[C@H]7O[C@@H]7O[C@H](CO)[C@@H](O)[C@H](O)[C@H]7O)[C@H](O)[C@H]6O)CC[C@]5(C)[C@H]4CC[C@]3(C)[C@H]1[C@@H]2C (some centres undefined) | 62* | 41* | -12 | -11 | 19
Cc1ccc(OCC(=O)N2CCN(Cc3ccncc3)CC2)cc1C | 14 | 24 | 12 | 2 | 10
COc1cc(N2CCC3(CC2)COCCN3CC2CC2)ncn1 | -10 | 7 | 3 | 0 | 0
Cc1cc(C)nc(-n2nc(C)c3c2NC(=O)CSC3c2ccc(F)cc2F)n1 (centres undefined) | 45* | 77* | 2 | -4 | 2
O=c1c2ccccc2nc(-c2ccncc2)n1-c1ccc(Cl)cc1 | -28 | 1 | 0 | 2 | -3
CN1C(=O)[C@@]23C[C@]4([C@@]56C[C@]78SS[C@](CO)(C(=O)N7[C@@H]5Nc5ccccc56)N(C)C8=O)c5ccccc5N[C@@H]4N2C(=O)[C@]1(CO)SS3 | -32 | 68* | 1 | 4 | -6
O=C(Nc1nccs1)c1cccn(Cc2ccc(Cl)c(Cl)c2)c1=O | 31* | 5 | 3 | 5 | 2
C/C=C\C(=O)O[C@@H]1C[C@H]2O[C@@H]3C=C(C)CC[C@]3(C)[C@]1(C)C21CO1 (some centres undefined) | -39 | -96 | 19 | 1 | -22
O=C(Nc1nc2ccc([N+](=O)[O-])cc2s1)c1cccn(Cc2ccc(F)cc2)c1=O | 5 | -5 | 1 | 0 | -6
Cc1nn(Cc2ccccc2)c(Cl)c1C(=O)NC1CCCc2ccccc21 (centres undefined) | 56* | 35* | 11 | 3 | 31*
Cc1cc(C)nc(-n2nc(C)c3c2NC(=O)CSC3c2ccc(O)cc2)n1 (centres undefined) | -42 | -35 | -128 | 3 | -21
COCC(C)NC(=O)c1cc2cccnc2n(Cc2ccc(F)cc2)c1=O (centres undefined) | 38* | 31* | -1 | 0 | 19
O=C(Nc1nc2ccccc2s1)c1cccn(Cc2cccc(Cl)c2)c1=O | 46* | -21 | 0 | 0 | -12
COCc1cc(C2SCC(=O)Nc3c2c(-c2ccccc2)nn3-c2ccccc2)ccc1OC (centres undefined) | 5 | 5 | -17 | -1 | 4
CN1CCN(Cc2cn3cccnc3n2)CC1 | 7 | 11 | 16 | -1 | 8
